Test results as given in PubChem BioAssay (NCATS).
Results filed as inconclusive are left out. Entries that show only a call come without a potency. Calls of active or inactive are those of the source. Calls follow the shape of the dose curve; as a rule, active = well fitted inhibition curve with a large enough effect; inconclusive = small, poorly fitted or top-dose-only effect; inactive = flat fitted curve, though single readings scatter.

tested on: Zika virus NS2B-NS3 protease; assay: Primary screen GU AMC qHTS for Zika virus inhibitors (AID 1347154); details: Zika NS2B-NS3 unlinked protease, AMC fluorogenic substrate; series mostly up to 54.1 µM; also: nearly all actives have a fitted effect of over 70% in size
Method in brief: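 Unlinked Zika NS2B hydrophilic domain–NS3 protease complex at 25 nM in 10 mM Tris-HCl pH 8.0, 0.01% Tween 20, with an AMC peptide substrate. Fluorescence change (340/450 nm) over 15 min at room temperature, normalized to controls, fitted to 4-parameter Hill.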
Potency is read from the fitted curve at half-maximal effect.

**Q.** For CC1(C)CCC2=C(O1)c1ccccc1C(=O)C2=O, which Potency is on record?
**A.** Its Potency is “inactive”.

**Q.** For O=C(CCc1ccc(O)cc1)c1c(O)cc(O)cc1O[C@@H]1O[C@H](CO)[C@H](O)[C@H](O)[C@H]1O, which Potency is on record?
**A.** Its Potency is “inactive”.

**Q.** With NC[C@@H]1O[C@@H](O[C@H]2[C@@H](O)[C@H](O[C@@H]3[C@@H](O)[C@@H](N)C[C@H](N)[C@H]3O[C@H]3O[C@H](CN)[C@@H](O)[C@@H](O)[C@H]3N)O[C@H]2CO)[C@H](N)[C@@H](O)[C@@H]1O as the compound, how does the Potency read?
**A.** The Potency was “inactive”.

**Q.** How did the Potency turn out when CC[C@@]1(O)C[C@H](O[C@H]2C[C@H](N(C)C)[C@H](O[C@H]3C[C@H](O)[C@H](O[C@H]4CCC(=O)[C@H](C)O4)[C@H](C)O3)[C@H](C)O2)c2c(cc3c(c2O)C(=O)c2c(O)cccc2C3=O)[C@@H]1C(=O)OC was run?
**A.** The Potency was “inactive”.

**Q.** For CN(C)CCC=C1c2ccccc2COc2ccc(CC(=O)O)cc21, which Potency is on record?
**A.** The Potency was “inactive”.

**Q.** For CC(C)n1cnc2c(NCCCCCCNC(=O)OC(C)(C)C)nc(NCCO)nc21, which Potency is on record?
**A.** Its Potency is “inactive”.

**Q.** How did the Potency turn out when CC[C@]1(O)C[C@@H]2CN(CCc3c([nH]c4ccccc34)[C@@](C(=O)OC)(c3cc4c(cc3OC)N(C=O)[C@@H]3C45CCN4CC=C[C@](CC)([C@H]45)[C@@H](OC(C)=O)[C@]3(O)C(=O)OC)C2)C1 (some centres not stated) was run?
**A.** The Potency was “inactive”.

**Q.** O=C(O)c1ccc(-c2c[nH]c3ncc(-c4ccccc4)cc23)cc1C1CCCC1 was tested. Which Potency did it give?
**A.** Its Potency is “inactive”.

**Q.** With CCC(=O)NC[C@H](Cc1ccc(OCCc2nc(-c3ccccc3)oc2C)cc1)NC(C)=CC(=O)c1ccc(C(F)(F)F)cc1 as the compound, how does the Potency read?
**A.** The Potency was “inactive”.

**Q.** Which Potency does the source give for O=C(Nc1c(Cl)cncc1Cl)c1ccc(OC(F)F)c(OCC2CC2)c1 here?
**A.** Its Potency is “inactive”.

**Q.** How did the Potency turn out when COc1ccc(-c2cc(=O)c3c(O)cc(O)cc3o2)cc1O was run?
**A.** Its Potency is “inactive”.

**Q.** With O=C(Nc1cc(Cl)cc2c1[nH]c1cnccc12)c1cccnc1 as the compound, how does the Potency read?
**A.** Its Potency is “inactive”.

**Q.** With CC(C)(C)C(=O)Oc1ccc2c(c1)nc(NC(=O)c1cccc([N+](=O)[O-])c1)n2CCCO as the compound, how does the Potency read?
**A.** The Potency was “inactive”.

**Q.** CC(C)(C(=O)NCC(F)(F)C(F)(F)F)C(=O)N[C@@H]1C(=O)Nc2ccccc2-c2ccccc21 was tested. Which Potency did it give?
**A.** Its Potency is “inactive”.

**Q.** NC(CO)(CO)CCc1ccc(Sc2cccc(OCc3ccccc3)c2)cc1Cl was tested. Which Potency did it give?
**A.** The Potency was “inactive”.

**Q.** COc1ccc(-c2coc3cc(O)ccc3c2=O)cc1 was tested. Which Potency did it give?
**A.** The Potency was 26.7 µM (active).

**Q.** For NC(=O)NN=Cc1ccc([N+](=O)[O-])o1, which Potency is on record?
**A.** The Potency was “inactive”.

**Q.** Which Potency does the source give for Cc1c(O)cccc1C(=O)N[C@@H](CSc1ccccc1)[C@H](O)CN1C[C@H]2CCCC[C@@H]2C[C@@H]1C(=O)NC(C)(C)C here?
**A.** The Potency was “inactive”.

**Q.** Which Potency does the source give for CC#CCn1c(N2CCC[C@@H](N)C2)nc2c1c(=O)n(Cc1nc(C)c3ccccc3n1)c(=O)n2C here?
**A.** The Potency was “inactive”.

**Q.** CC1=C(/C=C/C(C)=C/C=C/C(C)=C/C(=O)Nc2ccc(O)cc2)C(C)(C)CCC1 was tested. Which Potency did it give?
**A.** Its Potency is “inactive”.

**Q.** How did the Potency turn out when Nc1ncnc2ccccc12 was run?
**A.** The Potency was “inactive”.

**Q.** With C[C@@H](O)[C@H]1C(=O)N2C(C(=O)O)=C(S[C@@H]3CN[C@H](C(=O)N(C)C)C3)[C@H](C)[C@H]12 as the compound, how does the Potency read?
**A.** Its Potency is “inactive”.

**Q.** Which Potency does the source give for COc1cc(NC(=O)c2ccc(-c3ccc(Cl)cc3)o2)cc(OC)c1 here?
**A.** The Potency was “inactive”.

**Q.** How did the Potency turn out when Cc1c[nH]c(C=C2C(=O)Nc3ccccc32)c1CCC(=O)O was run?
**A.** The Potency was “inactive”.

**Q.** Which Potency does the source give for Nc1nc(F)nc2c1ncn2[C@@H]1O[C@H](COP(=O)(O)O)[C@@H](O)[C@H]1O here?
**A.** Its Potency is “inactive”.

**Q.** Which Potency does the source give for CCC(=O)O[C@]1(C(=O)CO)CC[C@H]2[C@@H]3CCC4=CC(=O)CC[C@]4(C)[C@@H]3CC[C@@]21C here?
**A.** Its Potency is “inactive”.

**Q.** With NS(=O)(=O)c1ccc(NC2=CC(=O)c3ccccc3C2=O)cc1 as the compound, how does the Potency read?
**A.** Its Potency is “inactive”.

**Q.** How did the Potency turn out when COC[C@@H](c1ccc(C(F)(F)F)cc1)N1CCN(C2(C)CCN(C(=O)c3c(C)ncnc3C)CC2)C[C@H]1C was run?
**A.** Its Potency is “inactive”.

**Q.** For Clc1ccc(-c2nc3sccn3c2C=NOCc2ccc(Cl)c(Cl)c2)cc1, which Potency is on record?
**A.** The Potency was “inactive”.

**Q.** Which Potency does the source give for CC(C(=O)O)c1ccc(-c2ccccc2)c(F)c1 (configuration not stated) here?
**A.** The Potency was “inactive”.

**Q.** How did the Potency turn out when CCCCCCCCCCCC1=C(O)C(=O)C=C(O)C1=O was run?
**A.** Its Potency is “inactive”.

**Q.** Which Potency does the source give for CC(C)(Cc1ccc2ccccc2c1)NC[C@@H](O)COc1cccc(Cl)c1C#N here?
**A.** The Potency was “inactive”.

**Q.** For CO[C@H]1C[C@@H]2CC[C@@H](C)[C@@](O)(O2)C(=O)C(=O)N2CCCC[C@@H]2C(=O)O[C@H]([C@@H](C)C[C@@H]2CC[C@H](O)[C@H](OC)C2)CC(=O)[C@H](C)C=C(C)[C@@H](O)[C@@H](OC)C(=O)[C@H](C)C[C@H](C)C=CC=CC=C1C, which Potency is on record?
**A.** Its Potency is “inactive”.

**Q.** Which Potency does the source give for C[N+]1(C)[C@@H]2CC(OC(=O)[C@H](CO)c3ccccc3)C[C@H]1[C@H]1O[C@@H]12 (some centres not stated) here?
**A.** The Potency was “inactive”.

**Q.** Cc1cnc(C(=O)O)c[n+]1[O-] was tested. Which Potency did it give?
**A.** The Potency was “inactive”.

**Q.** How did the Potency turn out when Nc1ncnc2c1ncn2[C@@H]1O[C@@H](CO)[C@H](O)[C@H]1O was run?
**A.** Its Potency is “inactive”.

**Q.** For O=c1c(-c2ccc(O)cc2)coc2cc(OC3O[C@H](CO)[C@H](O)[C@H](O)[C@H]3O)cc(O)c12 (some centres not stated), which Potency is on record?
**A.** Its Potency is “inactive”.
